Data on 39 molecules can be found in PubChem BioAssay (NCI).

The structures appear in SMILES notation. About 83,000 compounds went through this panel and 20% of them were active in at least one assay; those are over-represented in the sample as a whole.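 Growth was measured after 48 h exposure to one concentration of compound in 96-well plates. Values under 10 count as active.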 Calls of active or inactive are those of the source.

The assay has as its system NCI-H322M lung. In words: NCI-60 one-dose screen, 48 h (100 = growth as untreated, 0 = no growth, -100 = all killed). Conditions: 10 µM unless noted.
For the molecule `Oc1c(N=Nc2nn[nH]n2)ccc2ccccc12`, the growth was 57.9% (inactive).
For the molecule `CCN1CCN(c2nc(NNC(=O)Cc3ccccc3)nc(N3CCN(C(c4ccccc4)c4ccccc4)CC3)n2)CC1`, the growth was 105% (inactive).
For the molecule `COc1cc(-c2nnc(-c3nc(-c4cc(OC)c(OC)c(OC)c4)n4ccccc34)o2)ccc1N`, the growth was 83.1% (inactive).
As for `CCOc1cc(/C=C/C(=O)CC(=O)/C=C/c2ccc(OC(=O)CNCCN(CC)CC)c(OCC)c2)ccc1OC(=O)CNCCN(CC)CC`, the growth is -0.873% (active).
For the molecule `Nc1ccc2c(c1Br)Cc1ccccc1-2`, the growth is 114% (inactive).
For the molecule `CCOC(=O)C1=CCC(n2cc(C)c(=O)[nH]c2=O)O1` (centres undefined), the growth is 101% (inactive).
Consider `CCCCCN(CCCCC)CCCNc1c2c(nc3ccc(Cl)cc13)CCCC2`, for which the growth is 73.8% (inactive).
Turning to `COc1ccc(-c2nnc3c4[nH]cnc4ncn23)c(OC)c1`, the growth is 32.9% (inactive).
Turning to `O=C(Nc1nn2c(-c3cc(C(F)(F)F)cc(C(F)(F)F)c3)nnc2s1)C1CCCC1`, the growth is 4.33% (active).
As for `COc1ccc(N2CCN(CC(=O)N3CCN(c4nnc(-c5ccc(Cl)cc5)c(-c5ccc(Cl)cc5)n4)CC3)CC2)cc1`, the growth is 69.3% (inactive).
Turning to `O=C(O)c1ccc2cccnc2c1O`, the growth is 12.4% (inactive).
For `COC(=O)[C@H]1[C@H]2C[C@@H]3c4[nH]c5cc(OC)ccc5c4CCN3C[C@H]2C[C@@H](OC(=O)/C=C/c2cc(OC)c(OC)c(OC)c2)[C@@H]1OC`, the growth is 88.6% (inactive).
In the case of `COc1ccc2nc(-c3ccc(Cl)cc3)cc(-c3nnc(SCC(=O)Nc4ccc(C(C)=O)cc4)n3-c3ccccc3)c2c1`, the growth is 91.5% (inactive).
Consider `COc1cc(/C=C/C(=O)C(C(=O)/C=C/c2ccc(OC(=O)CCNC34CC5CC(CC(C5)C3)C4)c(OC)c2)C(=O)CCNC23CC4CC(CC(C4)C2)C3)ccc1OC(=O)CCNC12CC3CC(CC(C3)C1)C2` (centres undefined), for which the growth is 51.6% (inactive).
On to `N#Cc1ccccc1C#Cc1ccccc1C#Cc1ccc(OCCCCCCOc2ccc(C#Cc3ccccc3C#Cc3ccccc3C#N)cc2)cc1`, for which the growth was 105% (inactive).
For `O=CNc1ccc2c(c1)Cc1cc([N+](=O)[O-])ccc1-2` the value was 9.9% (active).
For `N#CC(C#N)C(C#N)C#N`, the growth is 103% (inactive).
The same measure for `N/C(=N\c1nc2ccccc2s1)NC(=O)Nc1ccccc1Cl`: 45% (inactive).
With `O=c1c2c(=NCCCN3CCCC3)cc3c(=O)n(CCCN4CCCC4)c(=O)c4c(NCCCN5CCCC5)cc(c(O)n1CCCN1CCCC1)c2c4-3`, the growth was -29.5% (active).
As for `C/C(=C\CCc1ccsc1)CC/C=C(\C)CCCN1CCSCC1`, the growth was 78.3% (inactive).
For `COc1ccc(CC(=O)Nc2nn3c(-c4cc(C(F)(F)F)cc(C(F)(F)F)c4)nnc3s2)cc1` the value was 90.6% (inactive); for `CCCCCCCCCCNCCSS(=O)(=O)O`, 76.7% (inactive).
For `O=C(Nc1ccccc1)c1cc(-n2cnc([N+](=O)[O-])c2)cc(-n2cnc([N+](=O)[O-])c2)n1`, the growth is 92% (inactive).
The same measure for `O=C1/C(=C/c2ccc(F)cc2)Cc2ccccc21`: 95.2% (inactive).
For the molecule `CCN(CC)c1ccc(N=C2C=CC(=O)C=C2NC(C)=O)cc1`, the growth was 105% (inactive).
With `C[C@H](C(=O)N[C@@H](Cc1ccc(-c2ccccc2)cc1)C(=O)NC1CC(C)(C)N(C)C(C)(C)C1)c1ccc(-c2ccccc2)c(F)c1`, the growth was -62.3% (active).
As to `CSc1nc2nc3c(nc2c(=O)n1C)C(=O)c1ccccc1C3=O`, the growth is -89.8% (active).
Turning to `O=C(C(=O)c1cc(Br)ccc1O)c1cc(Br)ccc1O`, the growth is 67.6% (inactive).
Turning to `O=C1CSC(c2ccccc2O)N1c1nnc(Cn2ccnc2)o1` (centres undefined), the growth is 69.6% (inactive).
As to `COc1cccc(N2CCN(CC(=O)N3CCN(c4nnc(-c5ccc(Cl)cc5)c(-c5ccc(Cl)cc5)n4)CC3)CC2)c1`, the growth is 71.9% (inactive).
For `NC(=O)NS(=O)(=O)c1ccc(N2N=C(C(F)(F)F)CC2c2cc(C(F)(F)F)cc(C(F)(F)F)c2)cc1` (centres undefined) the value was 88.4% (inactive); for `CC(=O)N1N=C(c2ccc(C(F)(F)F)cc2)CC1c1ccc2c(c1)OCO2` (centres undefined), 84.8% (inactive).
`CCOc1cc(/C=C/C(=O)C(C(=O)/C=C/c2ccc(OC(=O)CNc3nnc(C)s3)c(OCC)c2)C(=O)CNc2nnc(C)s2)ccc1OC(=O)CNc1nnc(C)s1`: the growth is 6.22% (active).
As for `CC(C)N(Cc1ccccc1)c1c(S)ssc1=S`, the growth was 7.56% (active).
Consider `Nc1ccccc1-c1ccn[nH]1`, for which the growth was 93.8% (inactive).
Turning to `FC(F)(F)c1cc(-c2nnc3n2N=C(N2CCCC2)CS3)cc(C(F)(F)F)c1`, the growth is 99% (inactive).
With `COc1c(O)cc2c(c1CC=C(C)C)OC(=O)c1c(cc(O)c(CC=C(C)C)c1O)O2`, the growth was 77.1% (inactive).
Regarding `Fc1ccc(-c2nn3c(-c4cc(C(F)(F)F)cc(C(F)(F)F)c4)nnc3s2)cc1`, the growth is 56.3% (inactive).
The same measure for `COc1ccc2c(c1)c(CC(=O)[Se]C)c(C)n2C(=O)c1ccc(Cl)cc1`: 55.8% (inactive).
